Results on 13 molecules are retold here after PubChem BioAssay.

Calls of active or inactive are those of the source.

Assay [1] concerns Plasmodium falciparum Sir2 (PF13_0152, Sir2A). The assay is described as follows: pfSir2 binders on small-molecule microarrays, primary screen, biochemical, small-molecule microarray, 635 nm fluorescence (AID 1098).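 Also: score merges spot fluorescence intensity with its signal-to-noise ratio.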 Particulars: small-molecule microarray binding, fluorescence 635 nm; higher = more signal.
Assay [2] can be described thus: small-molecule microarray binders of probe aDKK1, primary screen, biochemical, biotinylated probe, 635/667 nm fluorescence (AID 1099).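 Also: score merges 667nm spot fluorescence with signal to noise across triplicate slides; reference of the scale not given here.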 The conditions noted are these: higher = more signal.
The nature of assay [3]: small-molecule microarray binders of probe aCHRDL2, primary screen, biochemical, biotinylated probe, 635/667 nm fluorescence (AID 1100). Particulars: higher = more signal.
Assay [4] can be described thus: splicing luciferase reporter signal modulators, primary screen, spliceosome inhibition project, cell-based, HEK293, splice +/- reporter (AID 1101).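 Also: HEK293 cells carrying a splicing-competent luciferase reporter gene; test concentration not given here.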 The conditions noted are these: luminescence, 24 h, higher = more signal, called active from +8 up or from −8 down. For orientation: A reporter such as luciferase makes a cellular process visible.
In assay [5] the target is Fibroblast growth factor 10 (Homo sapiens) (UniProt O15520). The experiment in a line: FGF10 binders on small-molecule microarrays, primary screen, biochemical, small-molecule microarray, 635 nm fluorescence (AID 1102). The conditions noted are these: FGF10 binding, fluorescence 635 nm, higher = more signal.
Fibroblast growth factor 10 (Homo sapiens), sequence (O15520 whole entry, looked up): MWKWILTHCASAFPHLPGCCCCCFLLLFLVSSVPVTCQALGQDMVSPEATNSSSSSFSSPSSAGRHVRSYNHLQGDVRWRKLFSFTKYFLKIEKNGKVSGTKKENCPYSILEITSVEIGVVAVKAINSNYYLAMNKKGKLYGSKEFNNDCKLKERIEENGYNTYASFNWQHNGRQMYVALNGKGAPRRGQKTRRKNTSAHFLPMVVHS
Assay [6] has as its system glycogen synthase kinase-3 (GSK3A per assay name; protocol says GSK3B). The experiment in a line: GSK3 binders on small-molecule microarrays, primary screen, biochemical, small-molecule microarray, 635 nm fluorescence, GSK3A (AID 1103). Also: the record names both GSK3A and GSK3B. The conditions noted are these: small-molecule microarray binding, fluorescence 635 nm; higher = more signal.
Assay [7] has as its target Epidermal growth factor receptor (Homo sapiens) (UniProt P00533). The assay is described as follows: EGFR binders on small-molecule microarrays, primary screen, biochemical, small-molecule microarray, 635 nm fluorescence (AID 1104).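 Also: score merges 667 nm emission intensity with spot signal to noise over triplicate slides.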 Particulars: EGFR binding, higher = more signal.
Assay [8] deals with Follistatin-related protein 3 (Homo sapiens) (UniProt O95633). The assay is described as follows: FSTL3 binders on small-molecule microarrays, primary screen, biochemical, small-molecule microarray, 635 nm fluorescence (AID 1105).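 Also: score merges emission near 667 nm and signal to noise per printed spot across three slides.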 The conditions noted are these: FSTL3 binding, higher = more signal.
Follistatin-related protein 3 (Homo sapiens), sequence (O95633 whole entry, looked up): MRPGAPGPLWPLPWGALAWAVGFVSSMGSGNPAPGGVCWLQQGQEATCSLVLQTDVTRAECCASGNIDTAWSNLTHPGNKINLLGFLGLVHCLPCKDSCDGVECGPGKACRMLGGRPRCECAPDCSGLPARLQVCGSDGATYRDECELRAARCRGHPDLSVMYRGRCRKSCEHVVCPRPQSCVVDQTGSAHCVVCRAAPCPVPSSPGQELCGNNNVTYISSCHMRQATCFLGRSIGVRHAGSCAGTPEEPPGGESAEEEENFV
Assay [9] addresses Dickkopf-related protein 1 (Homo sapiens) (UniProt O94907). The experiment in a line: DKK1 binders on small-molecule microarrays, primary screen, biochemical, small-molecule microarray, 635 nm fluorescence scan (AID 1106).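 Also: score merges emission near 667 nm with signal to noise over three replicate slides.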 Particulars: DKK1 binding, higher = more signal.
Assay [10] concerns Inhibin beta A chain (activin A). The experiment in a line: INHBA (activin A) binders on microarrays, primary screen, biochemical, small-molecule microarray, 635 nm fluorescence scan (AID 1107).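 Also: mouse activin A protein probed at 4.33 µg/mL on printed slides; score merges bound-protein fluorescence near 667 nm with spot signal-to-noise.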 The conditions noted are these: small-molecule microarray binding, higher = more signal.

Epidermal growth factor receptor (Homo sapiens), sequence (P00533 whole entry, looked up): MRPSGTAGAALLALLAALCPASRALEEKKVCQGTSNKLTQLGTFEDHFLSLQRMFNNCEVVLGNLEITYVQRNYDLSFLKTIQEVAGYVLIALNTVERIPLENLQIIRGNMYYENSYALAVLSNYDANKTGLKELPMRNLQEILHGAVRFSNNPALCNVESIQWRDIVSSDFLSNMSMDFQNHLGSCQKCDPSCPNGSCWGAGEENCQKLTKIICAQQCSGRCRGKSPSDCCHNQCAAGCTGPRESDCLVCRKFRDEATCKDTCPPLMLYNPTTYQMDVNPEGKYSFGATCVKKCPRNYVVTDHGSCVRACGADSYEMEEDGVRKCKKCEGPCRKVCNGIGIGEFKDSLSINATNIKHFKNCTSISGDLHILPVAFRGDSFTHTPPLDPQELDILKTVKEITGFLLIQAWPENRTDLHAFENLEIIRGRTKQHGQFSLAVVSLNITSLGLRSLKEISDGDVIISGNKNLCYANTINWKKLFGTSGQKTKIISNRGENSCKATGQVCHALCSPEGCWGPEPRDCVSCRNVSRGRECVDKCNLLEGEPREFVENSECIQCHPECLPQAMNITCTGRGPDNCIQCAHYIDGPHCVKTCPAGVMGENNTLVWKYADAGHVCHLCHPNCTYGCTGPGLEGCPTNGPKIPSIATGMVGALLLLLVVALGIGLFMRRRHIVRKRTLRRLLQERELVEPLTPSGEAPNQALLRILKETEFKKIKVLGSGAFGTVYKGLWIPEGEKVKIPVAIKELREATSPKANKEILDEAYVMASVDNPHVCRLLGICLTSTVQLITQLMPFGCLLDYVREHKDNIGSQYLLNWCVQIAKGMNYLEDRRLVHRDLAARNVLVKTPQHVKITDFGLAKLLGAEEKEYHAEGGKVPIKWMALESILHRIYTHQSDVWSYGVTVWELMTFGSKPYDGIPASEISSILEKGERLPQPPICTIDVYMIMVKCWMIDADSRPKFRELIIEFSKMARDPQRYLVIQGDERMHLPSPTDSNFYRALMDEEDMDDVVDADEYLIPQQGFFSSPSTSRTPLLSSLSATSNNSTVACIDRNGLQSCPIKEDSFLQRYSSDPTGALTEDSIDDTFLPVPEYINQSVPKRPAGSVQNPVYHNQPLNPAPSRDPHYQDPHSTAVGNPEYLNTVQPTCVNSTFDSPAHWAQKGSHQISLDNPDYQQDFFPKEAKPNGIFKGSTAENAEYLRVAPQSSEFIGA
Dickkopf-related protein 1 (Homo sapiens), sequence (O94907 whole entry, looked up): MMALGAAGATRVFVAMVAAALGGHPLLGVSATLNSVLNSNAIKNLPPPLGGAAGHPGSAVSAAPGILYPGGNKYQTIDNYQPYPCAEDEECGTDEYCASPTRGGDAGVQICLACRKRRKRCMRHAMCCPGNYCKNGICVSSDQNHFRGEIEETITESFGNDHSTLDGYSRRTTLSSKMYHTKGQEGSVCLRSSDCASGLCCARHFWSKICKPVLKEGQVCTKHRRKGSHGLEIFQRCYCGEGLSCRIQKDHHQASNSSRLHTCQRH

For the molecule `CC(C)N1C(=O)c2ccccc2[C@](C)(C(=O)NC2CC2)[C@@H]1c1ccc(CO)cc1`, the composite z-score is 0.173 in assay [1]; 0.0976 in [2]; 0.151 in assay [3]; 0.13 in assay [5]; 0.821 in [6]; -0.415 in assay [7]. In addition, the composite z-score was found to be 0.507 in assay [8], 0.33 in assay [9] and 0.926 in [10]. Moreover, the z-score in [4] is -0.0713 (inactive).

Regarding `CN1C(=O)C2C(C1=O)C1C=C(c3ccc(CO)cc3)C2C(C2CC2)N1Cc1cc2c(cc1Br)OCO2` (stereo not given), the composite z-score in assay [1] was found to be 1.65; in assay [2] it was 0.0878; in assay [3], 0.886; in assay [5], 0.966; in [6], 1.14; in [7], 0.482. The composite z-score in assay [8] is 1.22; in assay [9], 0.334; in assay [10] it was 1.22. For the same molecule, the z-score in [4] was 0.0287 (inactive).

In the case of `CC1CC/C=C\[C@H]2OC34C=CCN(c5ccc6ccccc6c5)C(=O)[C@H]3N(CCCCCO)C(=O)[C@@H]4C2C(=O)O1` (stereo not given in full), the composite z-score in [1] is 0.207; in assay [2] it was 0.207; in assay [3] it was 0.62; in [5], -1.34; in assay [6], -1.25; in assay [7], 0.0445. Moreover, the composite z-score is -0.213 in assay [8], -1.58 in assay [9] and -0.522 in assay [10]. In assay [4], the z-score is 0.375 (inactive).

On to `COc1cc(CO)cc(I)c1O[C@H]1C=C(C(=O)NCCO)C[C@@H](N(CCc2cccc(F)c2)C(=O)CCC2CCCC2)[C@@H]1O`, for which the composite z-score was 1.1 in assay [1]; 0.0556 in [2]; 0.252 in assay [3]; 1.54 in [5]; 1.01 in [6]; -0.261 in assay [7]. Moreover, the composite z-score was determined as 0.716 in [8], 0.897 in assay [9] and 0.733 in [10]. In addition, in [4], the z-score is -1.37 (inactive).

In the case of `Cc1cc(C)c(C(O)C2C=CC3C(=O)NC(=O)C3N2Nc2ccccn2)c(C)c1` (stereo not given), the composite z-score in assay [1] was -0.0405; in assay [2], 0.118; in assay [3] it was 0.862; in assay [5], 0.158; in [6], 0.22; in [7], -0.373. For the same molecule, the composite z-score in assay [8] was 0.547; in [9], -0.669; in [10] it was 0.838. Further, the z-score in [4] was 1.43 (inactive).

As for `C=CCC(OC(C)=O)[C@@H]1[C@@H](N(Cc2ccc(-c3ccccc3)cc2)C(=O)c2ccc(C)cc2)c2cc(OCCCO)ccc2N1C(=O)c1ccc2ccccc2n1` (stereo not given in full), the composite z-score in assay [1] was -0.124; in [2], -0.053; in assay [3], 0.529; in assay [5], -0.0241; in assay [6], -0.609; in [7] it was -0.236. Moreover, the composite z-score in [8] is -0.374; in assay [9], -0.144; in [10], 1.39. In assay [4], the z-score is -1.84 (inactive).

Take `COCCOC(=O)N1C(=O)[C@@]2(c3cc(C#CCCO)ccc31)[C@H](C(=O)NC[C@H](O)c1ccccc1)[C@H]1C(=O)O[C@H](c3ccccc3)[C@H](c3ccccc3)N1[C@@H]2c1ccc(OCCO)cc1`: the composite z-score in [1] worked out at 1.24; in assay [2] it was 0.112; in [3] it was 0.169; in assay [5], 0.901; in assay [6] it was 1.3; in assay [7] it was 0.887. Also, the results for the composite z-score in assay [8], in assay [9] and in assay [10] were 1.26, 0.512 and 0.585, respectively. The z-score in assay [4] was -1.33 (inactive).

For `C=C(/C(=C/C[C@@H](OC(C)=O)c1ccc(CO)o1)c1cnc2ccccc2c1)C(C)C`, the composite z-score was 1.18 in [1]; -0.198 in [2]; -0.541 in [3]; 1.66 in assay [5]; 1.32 in [6]; 0.792 in assay [7]. Also, the composite z-score in [8] worked out at 1.45; in assay [9], 1.24; in assay [10], 1.39. Besides, the z-score in assay [4] was -0.541 (inactive).

As for `CCCCC(=O)N(Cc1ccccc1F)[C@@H]1CC(C(=O)NCCO)=C[C@H](Oc2c(I)cc(CO)cc2OC)[C@H]1O`, the composite z-score in assay [1] is 1.09; in [2] it was -0.22; in assay [3], -0.327; in [5] it was 1.46; in [6], 1.34; in assay [7], 0.91. For the same molecule, the composite z-score was 1.13 in [8], 1.96 in [9] and 0.535 in assay [10]. For the same molecule, in assay [4], the z-score was -0.0457 (inactive).

For the molecule `O=C1O[C@@H](c2ccccc2)[C@@H](c2ccccc2)N2[C@@H](c3ccccc3OCCO)[C@]3(C(=O)Nc4ccc(C#CC5(O)CCCCCC5)cc43)[C@@H](C(=O)NC[C@H](O)c3ccccc3)[C@H]12`, the composite z-score in [1] was 1.06; in assay [2], 1.64; in [3], 0.204; in assay [5] it was 1.3; in assay [6], 0.868; in assay [7] it was 0.265. Also, the composite z-score in assay [8] worked out at 1.08; in [9], 0.283; in assay [10], 1. For the same molecule, the z-score in [4] was -0.525 (inactive).

Turning to `Cc1ccc(S[C@]2(C(=O)NCC(C)C)CC(=O)N(Cc3ccccc3)[C@@H]2c2ccc(CO)cc2)cc1`, the composite z-score in [1] was 0.959; in assay [2], -0.0941; in [3], 1.09; in [5] it was -0.514; in [6], -0.919; in assay [7], -1.14. Moreover, the composite z-score was -0.979 in [8], -1.06 in assay [9] and -0.417 in [10]. The z-score in assay [4] was 0.00364 (inactive).

Take `CC(C)C(=C=CC[C@H](O)c1ccccc1OCCO)CCO`: the composite z-score is 0.0112 in assay [1]; 0.292 in [2]; -0.0417 in assay [3]; 0.0544 in assay [5]; -0.144 in [6]; -0.585 in [7]. The composite z-score in assay [8] is -0.449; in [9], -0.679; in assay [10], 0.913. Besides, in assay [4], the z-score is 0.232 (inactive).

`CC(c1ccccc1)C(O)C1C=CC2C(=O)N(Cc3ccccc3)C(=O)C2N1n1cnnc1` (stereo not given): the composite z-score in [1] amounted to 0.424; in assay [2] it was 0.492; in [3] it was 0.675; in assay [5], 0.691; in [6], 0.29; in assay [7], 0.153. Also, the composite z-score in [8] was 0.369; in assay [9], -0.174; in assay [10], 0.813. For the same molecule, in assay [4], the z-score is -0.605 (inactive).
